# Measured values reported in PubChem BioAssay (Tox21).
# Several values for one entry are separate records, joined by “and”; a condition that tells them apart may be missing. Equal values may be shown once. Records with an inconclusive call do not appear. A call without a number means that no potency is given here. Activity calls are given as the source filed them. Unless noted, calls follow the shape of the dose curve; as a rule, active = well fitted curve in the direction sought with a large enough effect in the repeat runs; inconclusive = weak or mixed curves; inactive = no such curve, though single readings can be large; an effect the other way counts as inactive or inconclusive.
# What was measured:
# [1] = qHTS assay to identify aromatase inhibitors - cell viability counter screen (AID 743084);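 also: cells stimulated with testosterone during compound exposure; nearly all actives have a fitted effect of over 55% in size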; also: potency is read from the fitted curve at half-maximal effect
# [2] = biological target: Aryl hydrocarbon receptor (Homo sapiens) (UniProt P35869); assay: qHTS assay to identify small molecule that activate the aryl hydrocarbon receptor (AhR) signaling pathway (AID 743085); also: nearly all actives have a fitted effect of over 15% in size; also: potency is read from the fitted curve at half-maximal effect;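 as to activation: HG2L7.5c1 human HepG2 liver cells with stably integrated DRE-driven firefly reporter; series mostly up to about 70 µM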
# Sequence of Aryl hydrocarbon receptor (Homo sapiens) (P35869 whole entry, looked up): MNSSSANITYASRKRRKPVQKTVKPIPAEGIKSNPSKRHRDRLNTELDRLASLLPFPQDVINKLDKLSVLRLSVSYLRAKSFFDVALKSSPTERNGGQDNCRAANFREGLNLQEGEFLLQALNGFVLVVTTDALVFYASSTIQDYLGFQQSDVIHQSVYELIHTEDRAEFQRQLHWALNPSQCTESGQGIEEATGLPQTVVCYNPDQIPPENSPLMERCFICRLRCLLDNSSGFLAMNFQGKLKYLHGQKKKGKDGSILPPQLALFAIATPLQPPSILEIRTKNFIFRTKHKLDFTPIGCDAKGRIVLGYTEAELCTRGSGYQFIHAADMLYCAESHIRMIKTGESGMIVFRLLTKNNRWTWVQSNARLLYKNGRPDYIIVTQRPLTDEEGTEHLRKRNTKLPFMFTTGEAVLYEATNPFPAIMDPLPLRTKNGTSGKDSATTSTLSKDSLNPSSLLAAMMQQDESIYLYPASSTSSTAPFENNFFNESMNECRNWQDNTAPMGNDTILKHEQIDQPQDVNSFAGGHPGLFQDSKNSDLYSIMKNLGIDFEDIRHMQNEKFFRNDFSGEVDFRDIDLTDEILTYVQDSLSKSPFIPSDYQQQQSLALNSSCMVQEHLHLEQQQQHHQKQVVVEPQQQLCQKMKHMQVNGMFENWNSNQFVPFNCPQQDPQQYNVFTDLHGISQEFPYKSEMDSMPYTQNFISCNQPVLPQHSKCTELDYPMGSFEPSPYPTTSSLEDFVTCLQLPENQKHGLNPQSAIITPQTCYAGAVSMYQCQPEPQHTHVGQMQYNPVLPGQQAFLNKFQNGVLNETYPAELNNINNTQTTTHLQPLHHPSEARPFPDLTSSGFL
# How it was run: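 AhR agonist activity is inferred from enhanced light output of a DRE-controlled firefly luciferase reporter in HepG2 cells, measured with ONE-Glo following 24 h treatment at 37C.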
# [3] = qHTS assay to identify small molecule that activate the aryl hydrocarbon receptor (AhR) signaling pathway - cell viability counter screen (AID 743086);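 also: HepG2 liver cells carrying the AhR DRE luciferase reporter; series mostly up to about 70 µM; nearly all actives have a fitted effect of over 45% in size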
# How it was run: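 HepG2-AhR-luc (HG2L7.5c1) cells, 4000/well, were preincubated 5 h at 37C, exposed to compound in qHTS format for 24 hr at 37C, then given CellTiter-Fluor for 30 min; viability was read as fluorescence in the reporter wells.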
# [4] = qHTS assay to identify small molecule antagonists of the peroxisome proliferator-activated receptor gamma (PPARg) signaling pathway - cell viability counter screen (AID 743194); also: nearly all actives have a fitted effect of over 55% in size
# How it was run: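 PPARg-UAS-bla HEK293H cells were plated, rested 5 h at 37 C, then treated with compounds plus rosiglitazone (50 nM final) for 17 h at 37 C; viability was then read by CellTiter-Glo luminescence after 30 min at room temperature.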
# [5] = qHTS assay for small molecule agonists of the antioxidant response element (ARE) signaling pathway (AID 743202; active = well fitted activation curve with a large enough effect in the signal ratio in the repeat runs, not every such curve was filed as active; the % refers to the signal ratio; also: potency is read from the fitted curve at half-maximal effect)
# How it was run: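 Steps: seed ARE-bla HepG2 cells (2,000/well); incubate 5 h at 37 C; add compounds by pin tool; incubate 16 h at 37 C; add FRET substrate; read fluorescence after 2 h at RT.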
# [6] = qHTS assay for small molecule agonists of the antioxidant response element (ARE) signaling pathway - cell viability counter screen (AID 743203; calls by dose curve; also: nearly all actives have a fitted effect of over 55% in size)
# How it was run: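 Cytotoxicity was tested in parallel with the ARE reporter screen. ARE-bla HepG2 cells were exposed to compounds for 16 hrs, and viability was taken from CellTiter-Glo luminescence.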
# [7] = qHTS assay for small molecule activators of the heat shock response signaling pathway (AID 743210; active = well fitted activation curve with a large enough effect in the signal ratio in the repeat runs, with a control signal flat, not every such curve was filed as active; the % refers to the signal ratio;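 also: HeLa cells with beta-lactamase reporter driven by heat shock elements; series mostly up to about 63 µM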)
# How it was run: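 Activation of heat shock element-controlled beta-lactamase expression is measured in HeLa cells by LiveBLAzer FRET fluorescence, with compound exposure lasting 5 h at 37 C and substrate loading 2.5 h at room temperature.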
# [8] = qHTS assay to identify small molecule agonists of the peroxisome proliferator-activated receptor delta (PPARd) signaling pathway - cell viability counter screen (AID 743211); also: nearly all actives have a fitted effect of over 55% in size; also: potency is read from the fitted curve at half-maximal effect
# How it was run: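 qHTS cell viability: PPARd-bla HEK293H; 17 h cpd, 37C; CellTiter-Glo, luminescence at 30 min RT.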
# [9] = biological target: Peroxisome proliferator-activated receptor delta (Homo sapiens) (UniProt Q03181); assay: qHTS assay to identify small molecule agonists of the peroxisome proliferator-activated receptor delta (PPARd) signaling pathway (AID 743212; calls by dose curve)
# Sequence of Peroxisome proliferator-activated receptor delta (Homo sapiens) (Q03181 whole entry, looked up): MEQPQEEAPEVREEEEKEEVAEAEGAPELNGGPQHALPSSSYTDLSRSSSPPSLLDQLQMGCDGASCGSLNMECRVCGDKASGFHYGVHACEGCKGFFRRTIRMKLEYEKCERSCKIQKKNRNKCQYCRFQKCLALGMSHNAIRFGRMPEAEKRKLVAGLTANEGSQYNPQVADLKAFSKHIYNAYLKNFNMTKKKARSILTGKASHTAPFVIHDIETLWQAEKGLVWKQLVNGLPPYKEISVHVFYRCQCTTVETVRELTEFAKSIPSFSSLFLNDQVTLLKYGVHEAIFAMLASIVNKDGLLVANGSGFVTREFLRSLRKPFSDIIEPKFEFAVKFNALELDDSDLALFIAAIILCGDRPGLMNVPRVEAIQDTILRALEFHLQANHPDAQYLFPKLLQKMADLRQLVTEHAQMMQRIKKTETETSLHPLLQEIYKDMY
# How it was run: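 Cells expressing a UAS-driven beta-lactamase reporter (PPARd-bla HEK293H) were given test compounds after a 5 h settle and kept at 37 C. Reporter activity was then measured as FRET fluorescence using LiveBLAzer B/G substrate.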
# [10] = biological target: Peroxisome proliferator-activated receptor delta (Homo sapiens) (UniProt Q03181); assay: qHTS assay to identify small molecule antagonists of the peroxisome proliferator-activated receptor delta (PPARd) signaling pathway (AID 743215; active = well fitted inhibition curve with a large enough effect in the signal ratio in the repeat runs, not every such curve was filed as active; the % refers to the signal ratio;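 also: cells stimulated with agonist L165041 at 300 nM final during compound exposure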; also: potency is read from the fitted curve at half-maximal effect)
# How it was run: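 Cells: HEK293H with a UAS-driven beta-lactamase reporter responsive to PPARd. Compounds were co-added with L165041 (300 nM, final) and incubated 17 h at 37 C before a 2 h room-temperature FRET substrate step and fluorescence reading.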
# [11] = biological target: Bile acid receptor (Homo sapiens) (UniProt Q96RI1); assay: qHTS assay to identify small molecule antagonists of the farnesoid-X-receptor (FXR) signaling pathway (AID 743217; active = well fitted inhibition curve with a large enough effect in the signal ratio in the repeat runs, not every such curve was filed as active; the % refers to the signal ratio)
# Sequence of Bile acid receptor (Homo sapiens) (Q96RI1 whole entry, looked up): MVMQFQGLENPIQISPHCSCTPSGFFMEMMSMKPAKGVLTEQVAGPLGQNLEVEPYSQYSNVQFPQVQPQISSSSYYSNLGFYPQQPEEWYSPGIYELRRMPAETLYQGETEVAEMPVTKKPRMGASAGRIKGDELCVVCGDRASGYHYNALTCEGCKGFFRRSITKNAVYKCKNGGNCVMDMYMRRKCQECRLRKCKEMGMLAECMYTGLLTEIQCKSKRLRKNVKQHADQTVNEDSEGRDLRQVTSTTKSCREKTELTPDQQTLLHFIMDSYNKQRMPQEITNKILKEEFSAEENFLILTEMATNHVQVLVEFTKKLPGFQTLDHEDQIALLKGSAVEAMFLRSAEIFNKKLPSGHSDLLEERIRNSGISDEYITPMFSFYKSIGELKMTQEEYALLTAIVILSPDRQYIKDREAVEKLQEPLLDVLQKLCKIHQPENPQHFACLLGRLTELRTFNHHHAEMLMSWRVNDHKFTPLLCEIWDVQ
# How it was run: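 Cells carrying a UAS-driven beta-lactamase reporter (GeneBLAzer FXR-UAS-bla HEK 293T) were plated and rested 5 h at 37 °C. Compounds in DMSO were added alongside chenodeoxycholic acid agonist at 50 uM final and left 16 h at 37 °C before FRET substrate readout.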
# [12] = qHTS assay to identify small molecule agonists of the farnesoid-X-receptor (FXR) signaling pathway - cell viability counter screen (AID 743218); also: nearly all actives have a fitted effect of over 45% in size
# How it was run: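 Cells were seeded, left 5 h at 37 C and 5% CO2, then dosed with compound in DMSO for 16 h. After the beta-lactamase FRET read, CellTiter-Glo was added and luminescence measured 30 min later.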
# [13] = biological target: Bile acid receptor (Homo sapiens) (UniProt Q96RI1); assay: qHTS assay to identify small molecule agonists of the farnesoid-X-receptor (FXR) signaling pathway (AID 743220; active = well fitted activation curve with a large enough effect in the signal ratio in the repeat runs, not every such curve was filed as active; the % refers to the signal ratio)
# How it was run: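 FXR-UAS-bla HEK 293T cells carrying a UAS-driven beta-lactamase reporter were plated for 5 h at 37C/5% CO2, then exposed to DMSO-dissolved Tox21 10K compounds for 16 h at 37C. A LiveBLAzer B/G FRET substrate was loaded for 2 h at room temperature before fluorescence reading.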
# [14] = qHTS assay to identify small molecule antagonists of the farnesoid-X-receptor (FXR) signaling pathway - cell viability counter screen (AID 743221; active = well fitted cell-killing curve with a large enough effect in the repeat runs, not every such curve was filed as active; also: nearly all actives have a fitted effect of over 50% in size)
# How it was run: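 After a 5 h settling period, FXR-bla HEK 293T cells receive compound and chenodeoxycholic acid (50 uM final) and incubate 16 h at 37 C; CellTiter-Glo luminescence, read after 30 min at room temperature, reports cell viability.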
# [15] = biological target: Vitamin D3 receptor (Homo sapiens) (UniProt P11473); assay: qHTS assay to identify small molecule agonists of the vitamin D receptor (VDR) signaling pathway (AID 743222; calls by dose curve)
# Sequence of Vitamin D3 receptor (Homo sapiens) (P11473 whole entry, looked up): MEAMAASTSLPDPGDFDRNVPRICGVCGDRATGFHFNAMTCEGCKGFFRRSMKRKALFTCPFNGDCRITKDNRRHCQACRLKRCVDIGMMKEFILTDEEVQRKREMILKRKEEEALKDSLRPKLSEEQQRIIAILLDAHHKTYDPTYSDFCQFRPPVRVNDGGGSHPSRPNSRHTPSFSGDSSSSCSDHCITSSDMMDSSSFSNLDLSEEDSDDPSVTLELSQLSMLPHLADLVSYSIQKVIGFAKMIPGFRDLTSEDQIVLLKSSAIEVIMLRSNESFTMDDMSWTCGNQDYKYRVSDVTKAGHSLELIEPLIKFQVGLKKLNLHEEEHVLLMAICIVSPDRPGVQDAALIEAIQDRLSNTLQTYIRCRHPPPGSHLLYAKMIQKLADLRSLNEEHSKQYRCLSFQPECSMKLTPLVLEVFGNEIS
# How it was run: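 Cells carrying a VDR-driven beta-lactamase reporter are seeded at 2,000 per well and rested 4 h. Compounds in DMSO are added for 16 h at 37C, and FRET substrate fluorescence is measured after 2 h at room temperature.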
# [16] = biological target: Vitamin D3 receptor (Homo sapiens) (UniProt P11473); assay: qHTS assay to identify small molecule antagonists of the vitamin D receptor (VDR) signaling pathway (AID 743223; active = well fitted inhibition curve with a large enough effect in the signal ratio in the repeat runs, not every such curve was filed as active; the % refers to the signal ratio)
# How it was run: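 Reporter line VDR-bla; stimulus 1alpha,25-(OH)2 vitamin D3, 3 nM final; compound co-addition, 16 h 37C/5% CO2; LiveBLAzer B/G substrate 2 h RT; fluorescence intensity.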
# [17] = qHTS assay for small molecule activators of the heat shock response signaling pathway - cell viability counter screen (AID 743209); also: nearly all actives have a fitted effect of over 50% in size
# How it was run: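 Cytotoxicity counter screen run in parallel with the HSE beta-lactamase reporter, using the same wells. HeLa HSE-bla cells received compound for 5 h at 37 C; ATP-based CellTiter-Glo luminescence was measured after 30 min at room temperature.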
# [18] = qHTS assay to identify small molecule antagonists of the peroxisome proliferator-activated receptor delta (PPARd) signaling pathway - cell viability counter screen (AID 743213); also: nearly all actives have a fitted effect of over 50% in size
# How it was run: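 PPARd-bla HEK293H cells (3000/well) got compound plus 300 nM L165041 agonist for 17 h at 37 C. Viability in the same wells came from CellTiter-Glo luminescence after 30 min at room temperature.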
# [19] = biological target: Peroxisome proliferator-activated receptor gamma (Homo sapiens) (UniProt P37231); assay: qHTS assay to identify small molecule antagonists of the peroxisome proliferator-activated receptor gamma (PPARg) signaling pathway (AID 743191; calls by dose curve; also: nearly all actives have a fitted effect of over 30% in size; also: potency is read from the fitted curve at half-maximal effect)
# Sequence of Peroxisome proliferator-activated receptor gamma (Homo sapiens) (P37231 whole entry, looked up): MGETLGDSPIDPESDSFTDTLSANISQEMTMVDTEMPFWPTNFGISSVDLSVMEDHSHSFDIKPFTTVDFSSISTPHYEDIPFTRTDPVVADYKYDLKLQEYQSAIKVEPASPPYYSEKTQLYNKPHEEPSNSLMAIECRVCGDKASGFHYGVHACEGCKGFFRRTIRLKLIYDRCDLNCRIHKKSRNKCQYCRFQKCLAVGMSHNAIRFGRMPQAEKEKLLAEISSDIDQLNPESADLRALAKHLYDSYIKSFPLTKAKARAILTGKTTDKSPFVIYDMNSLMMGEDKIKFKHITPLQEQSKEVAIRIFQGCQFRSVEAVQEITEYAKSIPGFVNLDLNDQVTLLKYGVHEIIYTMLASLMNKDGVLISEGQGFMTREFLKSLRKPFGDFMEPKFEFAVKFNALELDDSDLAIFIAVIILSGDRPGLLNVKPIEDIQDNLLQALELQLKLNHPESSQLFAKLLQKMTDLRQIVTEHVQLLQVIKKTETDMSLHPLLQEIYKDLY
# How it was run: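 GeneBLAzer PPARg UAS-bla HEK293H cells carrying a UAS-driven beta-lactamase reporter were plated at 3000 cells/well, preincubated 5 h at 37C, then given compound for 17 h at 37C; LiveBLAzer B/G FRET substrate was read after 1 h at room temperature.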
# [20] = biological target: Peroxisome proliferator-activated receptor gamma (Homo sapiens) (UniProt P37231); assay: qHTS assay to identify small molecule agonists of the peroxisome proliferator-activated receptor gamma (PPARg) signaling pathway (AID 743094; active = well fitted activation curve with a large enough effect in the signal ratio in the repeat runs, not every such curve was filed as active; the % refers to the signal ratio)
# How it was run: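 Cells from the PPARg UAS-bla HEK293H line are plated and incubated 5 h at 37C. Compounds in DMSO are pinned in and left 17 h at 37C. LiveBLAzer B/G substrate is then added for 1 h at room temperature before fluorescence is measured.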
Compound,Potency [1],Potency [2],Potency [3],outcome [4],Potency [5],Potency [6],outcome [7],Potency [8],outcome [9],Potency [10],outcome [11],Potency [12],outcome [13],Potency [14],outcome [15],outcome [16],outcome [17],Potency [18],Potency [19],outcome [20]
Cn1cc(S(C)=O)c(=O)c2ccc(F)cc21 (stereo not given),inactive,inactive,inactive,inactive,inactive,inactive,inactive,inactive,inactive,inactive,inactive,inactive,inactive,inactive,inactive,inactive,,,,
CC1(C)CO[C@@H](CC(=O)O)CN1,inactive,inactive,inactive,inactive,inactive,inactive,,inactive,inactive,inactive,,,,inactive,inactive,inactive,inactive,,,
CCn1ccnc1CC1COc2ccccc2O1 (stereo not given),inactive,inactive,inactive,inactive,inactive,inactive,inactive,inactive,inactive,,inactive,inactive,,inactive,,,inactive,,,
COc1ccccc1OCC(O)CN1CCN(CC(=O)Nc2c(C)cccc2C)CC1 (stereo not given),inactive,inactive,inactive,inactive,inactive,inactive,inactive,inactive,,,,inactive,,inactive,inactive,,inactive,inactive,,
CCO/C([O-])=N/c1c[n+](N2CCOCC2)no1,inactive,inactive,inactive,inactive,inactive,inactive,inactive,inactive,,inactive,inactive,inactive,inactive,inactive,inactive,inactive,inactive,inactive,,
c1ccc(CC2=NCCN2)cc1,inactive,inactive,inactive,,inactive,inactive,inactive,inactive,,,inactive,,inactive,inactive,,,inactive,,inactive,
Nc1c[n+](N2CCOCC2)no1,inactive,inactive,inactive,inactive,,inactive,inactive,inactive,,inactive,inactive,,,inactive,,,inactive,inactive,,
CC(C)(c1ccc(O)cc1)c1ccc(O)cc1,inactive,32.2 µM (active),inactive,inactive,27 µM (active) and 17.5 µM (active),inactive,inactive,inactive,inactive,24.3 µM (active),,inactive,,inactive,,,,,,
CCCCCOC(=O)CCCCC,inactive,inactive,inactive,inactive,inactive,inactive,inactive,inactive,,inactive,,inactive,,inactive,inactive,inactive,inactive,inactive,,
CC(C)(C)c1ccc(O)c(O)c1,54.5 µM (active),70.9 µM (active) and 34.4 µM (active),inactive,inactive,28.2 µM (active) and 24.3 µM (active),,,25.4 µM (active),,50.7 µM (active),,inactive,,inactive,inactive,,inactive,,18 µM (active),
Cc1ccc(=O)n(-c2ccccc2)c1,inactive,inactive,inactive,inactive,inactive,inactive,inactive,inactive,,,,,,inactive,inactive,inactive,,,,
N#Cc1ccc(C2CCCc3cncn32)cc1 (stereo not given),inactive,inactive,inactive,inactive,,inactive,inactive,inactive,inactive,,,inactive,,inactive,inactive,inactive,inactive,,,
Cc1c(NC(C)C)c(=O)n(-c2ccccc2)n1C,inactive,inactive,inactive,inactive,inactive,inactive,inactive,,inactive,,,,,inactive,inactive,inactive,,,,
C=C(C)C(=O)OCCCCCCCC(C)C,inactive,inactive,inactive,inactive,inactive,inactive,inactive,inactive,,,,,,inactive,inactive,inactive,inactive,inactive,,
Cc1ccc(Cl)cc1Cl,inactive,inactive,inactive,inactive,inactive,inactive,inactive,inactive,,,,inactive,,inactive,inactive,inactive,,inactive,,
O=c1cc(-c2ccccc2)oc2ccccc12,inactive,24.3 µM (active) and 5.91 µM (active),inactive,inactive,,inactive,inactive,inactive,inactive,inactive,,,,inactive,inactive,inactive,inactive,inactive,,
C1OCOCO1,inactive,inactive,inactive,inactive,,inactive,inactive,inactive,,inactive,inactive,inactive,inactive,inactive,,,inactive,inactive,,
CN1CCN(c2cc3c(cc2F)c(=O)c(C(=O)O)cn3-c2ccc(F)cc2)CC1,inactive,inactive,inactive,inactive,inactive,inactive,inactive,inactive,,,inactive,,,inactive,inactive,,inactive,inactive,,
c1cnc(N2CCN(Cc3ccc4c(c3)OCO4)CC2)nc1,inactive,,inactive,inactive,inactive,inactive,inactive,inactive,inactive,,,,,inactive,inactive,inactive,,,inactive,inactive
